Experimental findings from PubChem BioAssay are described below.

This assay deals with Neurogenic locus notch homolog protein 3 (Homo sapiens) (UniProt Q9UM47). The assay can be described thus: NOTCH3 binders on small-molecule microarray, primary screen, biochemical, 635/667 nm fluorescence (AID 1096). Particulars: NOTCH3 binding, 635 nm fluorescence, higher = more signal.
Chain of Neurogenic locus notch homolog protein 3 (Homo sapiens) (Q9UM47 whole entry, looked up): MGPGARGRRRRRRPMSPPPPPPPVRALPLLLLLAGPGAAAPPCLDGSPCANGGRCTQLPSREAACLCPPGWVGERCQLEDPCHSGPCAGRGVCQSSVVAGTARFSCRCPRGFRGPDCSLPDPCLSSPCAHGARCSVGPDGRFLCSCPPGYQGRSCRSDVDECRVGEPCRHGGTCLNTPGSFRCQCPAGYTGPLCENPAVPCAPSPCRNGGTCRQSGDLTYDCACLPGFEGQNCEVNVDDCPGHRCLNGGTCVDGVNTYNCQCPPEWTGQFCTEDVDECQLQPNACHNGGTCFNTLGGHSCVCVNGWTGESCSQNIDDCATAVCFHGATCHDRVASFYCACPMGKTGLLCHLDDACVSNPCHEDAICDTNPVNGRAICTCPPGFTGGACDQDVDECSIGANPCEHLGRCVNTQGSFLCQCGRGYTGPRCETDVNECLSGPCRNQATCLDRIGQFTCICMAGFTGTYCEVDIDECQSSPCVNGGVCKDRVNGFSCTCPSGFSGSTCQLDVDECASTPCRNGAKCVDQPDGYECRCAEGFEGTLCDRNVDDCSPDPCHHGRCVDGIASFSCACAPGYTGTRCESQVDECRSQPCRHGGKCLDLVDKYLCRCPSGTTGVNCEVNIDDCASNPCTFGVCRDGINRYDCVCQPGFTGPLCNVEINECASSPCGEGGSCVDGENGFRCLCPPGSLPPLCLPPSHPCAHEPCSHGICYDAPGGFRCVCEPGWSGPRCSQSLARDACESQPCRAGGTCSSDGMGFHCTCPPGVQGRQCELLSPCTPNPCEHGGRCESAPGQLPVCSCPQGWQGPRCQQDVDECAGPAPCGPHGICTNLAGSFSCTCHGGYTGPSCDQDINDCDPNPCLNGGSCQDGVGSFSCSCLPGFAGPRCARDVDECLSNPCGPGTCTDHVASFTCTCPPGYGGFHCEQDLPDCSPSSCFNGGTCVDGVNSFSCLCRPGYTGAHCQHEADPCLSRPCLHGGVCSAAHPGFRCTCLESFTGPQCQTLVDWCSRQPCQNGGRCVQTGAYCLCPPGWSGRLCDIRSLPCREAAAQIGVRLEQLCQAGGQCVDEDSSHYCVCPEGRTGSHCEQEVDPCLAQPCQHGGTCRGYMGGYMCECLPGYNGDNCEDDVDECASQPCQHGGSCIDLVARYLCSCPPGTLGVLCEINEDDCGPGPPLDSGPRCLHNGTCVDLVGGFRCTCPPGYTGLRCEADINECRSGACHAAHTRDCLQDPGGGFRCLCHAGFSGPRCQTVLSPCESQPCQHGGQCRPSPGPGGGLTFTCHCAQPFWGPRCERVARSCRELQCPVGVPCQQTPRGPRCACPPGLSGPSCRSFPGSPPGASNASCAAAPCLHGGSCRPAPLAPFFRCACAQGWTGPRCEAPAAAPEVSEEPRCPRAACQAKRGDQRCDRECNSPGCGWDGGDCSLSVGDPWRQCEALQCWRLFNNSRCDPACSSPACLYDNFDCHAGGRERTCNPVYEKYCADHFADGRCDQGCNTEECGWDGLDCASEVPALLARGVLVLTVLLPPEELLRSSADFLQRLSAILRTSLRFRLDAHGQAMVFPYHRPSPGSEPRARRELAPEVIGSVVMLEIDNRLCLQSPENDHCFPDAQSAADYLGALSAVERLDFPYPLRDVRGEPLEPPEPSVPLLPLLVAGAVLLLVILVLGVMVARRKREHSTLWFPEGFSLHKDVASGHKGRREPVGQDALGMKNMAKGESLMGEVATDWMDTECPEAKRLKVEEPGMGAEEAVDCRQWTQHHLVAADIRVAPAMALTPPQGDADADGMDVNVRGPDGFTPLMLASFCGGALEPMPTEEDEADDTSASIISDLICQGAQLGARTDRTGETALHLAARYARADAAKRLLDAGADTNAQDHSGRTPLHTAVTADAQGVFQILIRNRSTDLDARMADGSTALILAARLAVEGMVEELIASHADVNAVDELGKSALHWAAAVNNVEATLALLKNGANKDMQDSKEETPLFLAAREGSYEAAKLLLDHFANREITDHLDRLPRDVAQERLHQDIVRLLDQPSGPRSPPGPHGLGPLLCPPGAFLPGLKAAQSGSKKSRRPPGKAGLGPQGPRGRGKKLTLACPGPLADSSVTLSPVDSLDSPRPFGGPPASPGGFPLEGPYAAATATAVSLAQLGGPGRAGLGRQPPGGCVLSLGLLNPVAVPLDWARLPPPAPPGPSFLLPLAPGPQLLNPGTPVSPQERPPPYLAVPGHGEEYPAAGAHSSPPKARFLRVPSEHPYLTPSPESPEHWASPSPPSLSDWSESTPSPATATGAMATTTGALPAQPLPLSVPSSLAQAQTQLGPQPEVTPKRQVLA
Consider `Cc1ccc(NN2C(C(O)c3c(F)cccc3Cl)C=CC3C(=O)N(C4CCCCC4)C(=O)C32)cc1` (stereo unspecified), for which the composite z-score stood at 1.05.
Molecule `CC(C)N1C(=O)C[C@@](C(=O)O)(c2ccc([N+](=O)[O-])cc2)[C@H]1c1ccc(CO)cc1` came in with a composite z-score of 0.0599.
The molecule `CCCN1C(=O)[C@@]2(Cc3ccccc31)N=C(c1ccc(OCCCO)cc1)O[C@H]2c1ccccc1` displayed a composite z-score of 0.355.
With `C=CCN1C(=O)[C@]2(CCS(=O)(=O)c3ccccc3)N=C(c3ccc(OCCCO)cc3)O[C@@H]2c2ccccc21`, the composite z-score was 1.1.
`C=CC[C@@]1(C(=O)NCCCOC)N=C(c2ccc(OCCCO)cc2)O[C@@H]1c1ccccc1` had a composite z-score of -0.741.
In the case of `COC(=O)c1c(CC[C@@H](CO)NC(=O)N2CCC[C@H]2Cn2cc(C3(O)CCCCC3)nn2)oc(C(C)=O)c1C(=O)OC` it was 0.916.
`COCC(=C=CC[C@H](O)c1ccc(OCCO)cc1)CCO` registered a composite z-score of 0.227.
Molecule `C=CCNC(=O)[C@@H]1[C@H]2C(=O)O[C@H](c3ccccc3)[C@H](c3ccccc3)N2[C@H](c2ccccc2OCCO)[C@@]12C(=O)N(C(=O)OCCOC)c1ccc(C#CC3(O)CCCCCC3)cc12` yielded a composite z-score of 1.1.
The same measure for `COc1ccc([Si](C)(C)[C@@H]2[C@@H](CCO)O[C@]3(C(=O)N(Cc4ccccc4)c4ccc(N5C(=O)c6cccc7cccc5c67)cc43)[C@H]2C)cc1`: -0.0162.
`C=CC[C@]1(C(=O)N2CCCCC2)N=C(c2ccc(OCCCO)cc2)O[C@H]1c1ccccc1CN=[N+]=[N-]` showed a composite z-score of 1.08.
With `COC(=O)C1(CC(C)C)C=C2C(=C(c3ccccc3)C(=O)C2C)CN1` (stereo unspecified), the composite z-score came to 0.141.
Take `COc1ccc(CCNC(=O)[C@@H]2c3ccccc3C(=O)N(C3CCCCC3)[C@H]2c2ccc(CO)cc2)cc1`: the composite z-score was found to be 0.366.
On to `CCCCCN1CC=CC23O[C@@H]4C=CCCOC(=O)C4[C@H]2C(=O)N(CCCCCCO)[C@@H]3C1=O` (stereo partly specified), for which the composite z-score was -0.135.
`CCOC(=O)C[C@H]1[C@H](OC(=O)c2ccc(-c3ccccc3)cc2)[C@@H](NC(=O)CC(C)C)c2cc(OCCCO)ccc2N1C(=O)c1ccc2ccccc2n1` displayed a composite z-score of 0.753.
Molecule `COC(=O)C(CC#Cc1ccc2c(c1)[C@]1(C(=O)N2)[C@H](c2ccc(O)cc2)N2[C@H](c3ccccc3)[C@H](c3ccccc3)OC(=O)[C@H]2[C@@H]1C(=O)NC[C@H](O)c1ccccc1)C(=O)OC` registered a composite z-score of 1.09.
Consider `COC(=O)[C@]1(CCS(=O)(=O)c2ccccc2)N=C(c2ccc(OCCCO)cc2)O[C@@H]1c1ccccc1N=[N+]=[N-]`, for which the composite z-score amounted to 1.04.
Consider `O=C1C2C=CC(C(O)C3CC=CCC3)N(Nc3ccccc3)C2C(=O)N1c1ccccc1` (stereo unspecified), for which the composite z-score turned out to be 1.06.
`CCOC(=O)C[C@H]1[C@H](OC(=O)c2cc3ccccc3oc2=O)[C@@H](NC(=O)c2ccccc2)c2cc(OCCCO)ccc2N1C(=O)c1ccccc1` yielded a composite z-score of 0.819.
`COc1ccc([Si](C)(C)[C@H]2[C@H](CC(=O)N3Cc4ccccc4C[C@H]3CO)O[C@@]3(C(=O)N(Cc4ccc(N5CCOC5=O)cc4)c4ccccc43)[C@@H]2C)cc1` showed a composite z-score of 1.11.
In the case of `CC1CC/C=C\[C@H]2OC34C=CCN(C(C)C)C(=O)[C@H]3N(CCO)C(=O)[C@@H]4C2C(=O)O1` (stereo partly specified) it was -0.355; in that of `COCCCNC(=O)[C@@H]1c2ccccc2C(=O)N(C(C)C)[C@H]1c1ccc(CO)cc1`, -0.406; in that of `COc1cccc(C)c1NC(=O)O[C@H]1[C@H](OC(=O)Nc2ccccc2-c2ccccc2)[C@H](OC(=O)Nc2ccccc2-c2ccccc2)[C@@H](OC)O[C@@H]1CO`, 1.07.
`CC(C)c1ccc(NN2C(C(O)c3ccc(F)cc3)C=CC3C(=O)N(c4ccccc4)C(=O)C32)cc1` (stereo unspecified) had a composite z-score of 1.03.
The molecule `C#CCN(Cc1ccccc1Br)[C@H](/C=C/c1ccccc1)[C@@H](O)Cc1ccccc1` came in with a composite z-score of -0.623.
`[N-]=[N+]=Nc1ccccc1C[C@]1(C(=O)NCC(O)CO)COC(c2ccc(OCCCO)cc2)=N1` (stereo partly specified): the composite z-score was -1.26.
Regarding `O=C1O[C@@H](c2ccccc2)[C@@H](c2ccccc2)N2[C@@H](c3ccc(OCCO)cc3)[C@]3(C(=O)Nc4ccc(C#CC5=CCCCC5)cc43)[C@@H](C(=O)NC[C@H](O)c3ccccc3)[C@H]12`, the composite z-score amounted to 1.02.
In the case of `CCCC=C(CCC)[C@@H](NS(=O)(=O)c1ccc(C(F)(F)F)cc1)c1ccccc1`, the composite z-score worked out at 0.275.
As for `CCCCCCCCCC(O)C1C=CC2C(=O)N(c3ccccc3)C(=O)C2N1Nc1cc(OC)c(OC)c(OC)c1` (stereo unspecified), the composite z-score was 0.631.
Turning to `O=C(c1ccccc1)N1C(=O)[C@]2(Cc3ccccc31)N=C(c1ccc(OCCCO)cc1)O[C@@H]2c1ccccc1`, the composite z-score was determined as 1.07.
With `CCCCC=C[C@@H](NC(=O)OCc1ccccc1Cl)c1ccccc1`, the composite z-score was found to be 1.02.
`COc1cc(C(O)C2C=CC3C(=O)N(C)C(=O)C3N2Nc2ccccc2)cc(OC)c1OC` (stereo unspecified) registered a composite z-score of 1.11.
Take `C=CC[C@H](OC(=O)Nc1ccc(SC)cc1)c1ccc(O)c2ccccc12`: the composite z-score came out at 1.1.
In the case of `[N-]=[N+]=Nc1ccccc1C[C@@]1(C(=O)N2CCOCC2)N=C(c2ccc(OCCCO)cc2)O[C@@H]1c1ccccc1` it was 1.11; in that of `COc1ccc(C(=O)Nc2ccc(CN3C(=O)[C@]4(O[C@H](CC(=O)N5Cc6ccccc6C[C@H]5CO)[C@@H]([Si](C)(C)c5ccc(OC)cc5)[C@@H]4C)c4ccccc43)cc2)cc1`, 1.13; in that of `C=CCNC(=O)[C@@H]1[C@H]2C(=O)O[C@H](c3ccccc3)[C@H](c3ccccc3)N2[C@H](c2ccc(O)cc2)[C@@]12C(=O)N(C(=O)OCCOC)c1ccc(C#CC3=CCCCC3)cc12`, 1.09.
On to `C=CCOC(=O)[C@@]1(Cc2ccccc2)C[C@H]2CO[C@H](c3ccc(OC)cc3)N2C1=O`, for which the composite z-score stood at 0.408.
